Results filed as inconclusive are left out. Where a call stands in place of a potency, no number is given. Activity calls are given as the source filed them. Calls follow the shape of the full dose curve; tested in HEK293 reporter line.
Potency is read from the fitted curve at half-maximal effect.

A short description of this assay: qHTS for Inhibitors of the Functional Ribonucleoprotein Complex (vRNP) of Lymphocytic Choriomeningitis Arenaviruses (LCMV): Viability assay - alamar blue signal for LCMV Primary Screen (AID 1347085). Also: nearly all actives have a fitted effect of over 80% in size. As to conditions: alamar blue viability counter-screen, LCMV vRNP screen cells; series mostly up to 57.5 µM.
With `CC(C)Oc1cc(Nc2nc(N[C@@H](C)c3ccc(F)cn3)ncc2Cl)[nH]n1`, the Potency entry was “inactive”.
The result for `CCN(CC)CCNC(=O)c1ccc(NC(C)=O)cc1` reads “inactive”; that for `CC(C)(C)C(=O)Oc1ccc2c(c1)nc(NC(=O)c1cccc([N+](=O)[O-])c1)n2CCCO`, “inactive”.
The result for `CCCCOCCOc1nc(-c2ccc(C(=O)O)c(F)c2)sc1C` reads “inactive”.
The result for `c1ccc2occc2c1` reads “inactive”; that for `Cn1c(=O)n(-c2ccc(C(C)(C)C#N)cc2)c2c3cc(-c4cnc5ccccc5c4)ccc3ncc21`, 0.0611 µM (active); that for `CCn1cc(C(=O)O)c(=O)c2cc3c(cc21)OCO3`, “inactive”.
Regarding `O=C1C(CCC(O)c2ccc(F)cc2)C(c2ccc(O)cc2)N1c1ccc(F)cc1` (stereo not given), the Potency entry was “inactive”.
The result for `O=c1[nH]c(-c2ccc(C(F)(F)F)cc2)nc2c1CSCC2` reads “inactive”; that for `Cc1cccc(C#Cc2ccccc2)n1`, “inactive”.
In the case of `NC(CO)C(=O)NNCc1ccc(O)c(O)c1O` (stereo not given), the Potency entry is “inactive”.
For `Cn1c(Nc2ccc(C(F)(F)F)cc2)nc2cc(Oc3ccnc(-c4ncc(C(F)(F)F)[nH]4)c3)ccc21`, the Potency was 8.63 µM (active).
The result for `CC(C)(Sc1ccc(CCN(CCCCC2CCCCC2)C(=O)NC2CCCCC2)cc1)C(=O)O` reads “inactive”.
In the case of `O=C(O)c1ccc2cc(-c3ccc(O)c(C45CC6CC(CC(C6)C4)C5)c3)ccc2c1`, the Potency result is “inactive”.
In the case of `CC(=O)[C@H]1CCC2C3CC[C@H]4C[C@H](O)CC[C@]4(C)C3CC[C@@]21C` (stereo not given in full), the Potency entry was “inactive”.
For the molecule `CCCN(CCC)[C@@H]1CCc2ccc(O)cc2C1`, the Potency result was “inactive”.
The result for `CC1=NN(c2ccccc2)C(=O)C1` reads “inactive”; that for `CCCCCN(CCC12CC3CC(CC(C3)C1)C2)C(=O)NCCCc1ccncc1`, “inactive”; that for `CC(=O)NCCC(=O)N[C@@H](CCC(N)=O)C(=O)N[C@@H](CO)C(=O)N[C@@H](CCC(N)=O)C(=O)N[C@@H](CCC(N)=O)C(=O)N[C@H](C(=O)N[C@@H](Cc1ccccc1)C(=O)N[C@]1(C)CCCCCCC=CCCC[C@@](C)(C(=O)N[C@@H](CCC(N)=O)C(=O)N[C@@H](CC(N)=O)C(N)=O)NC(=O)[C@H](CC(C)C)NC(=O)[C@H](CC(C)C)NC(=O)[C@@H](CCCNC(=N)N)NC(=O)[C@H](Cc2c[nH]c3ccccc23)NC(=O)[C@H](CC(C)C)NC(=O)[C@H](CC(N)=O)NC1=O)[C@H](C)O`, “inactive”.
The result for `CCN1CCN(c2cc3c(cc2F)c(=O)c(C(=O)O)cn3C2CC2)CC1` reads “inactive”.
In the case of `COc1cccc(OC)c1-c1cc(C(=O)NC2(C(=O)O)C3CC4CC(C3)CC2C4)nn1-c1ccnc2cc(Cl)ccc12` (stereo not given), the Potency result is “inactive”.
With `COc1ccc(CCN(C)CCCOc2ccc(S(=O)(=O)c3[nH]c4ccccc4c3C(C)C)cc2)cc1OC`, the Potency result is “inactive”.
The result for `CCOc1ccn(-c2ccc(F)cc2)c(=O)c1C(=O)Nc1ccc(Oc2ccnc(N)c2Cl)c(F)c1` reads “inactive”; that for `CC1=C(CO)C(=O)O[C@@H]([C@@H](C)[C@H]2CC[C@H]3[C@@H]4C[C@H]5O[C@]56[C@@H](O)C=CC(=O)[C@]6(C)[C@@H]4CC[C@]23C)C1`, 3.85 µM (active).
The result for `Nc1ccccc1NC(=O)c1ccc(CNc2nccc(-c3cccnc3)n2)cc1` reads 12.2 µM (active); that for `Clc1ccccc1CN1CCc2sccc2C1`, “inactive”; that for `COc1ccc(-c2ccc3c(N4CCOC[C@H]4C)nc(N4CCOC[C@H]4C)nc3n2)cc1CO`, 0.0306 µM (active).
Take `O=C(O)CC(O)C(=O)O` (stereo not given): the Potency result is “inactive”.
The result for `O=C(Oc1ccccc1)c1cccc(C(=O)Oc2ccccc2)c1` reads “inactive”.
The result for `CC(C)(N)C(=O)N[C@H](COCc1ccccc1)C(=O)N1CCC2(CC1)CN(S(C)(=O)=O)c1ccccc12` reads “inactive”; that for `CCN1CCc2nc(N)oc2CC1`, “inactive”.
The result for `CCC[C@H](NC(=O)C(C#N)=Cc1cccc(Br)n1)c1ccccc1` reads “inactive”.
For the molecule `COc1cc2c(cc1OC)C(=O)CC2`, the Potency result is “inactive”.
The result for `O=C(Nc1ccc(OC(F)(F)F)cc1)c1sccc1NCc1ccnc2ccccc12` reads “inactive”; that for `CCN(CC)CCn1c(=O)c(Cc2ccc(OC)cc2)nc2ccccc21`, “inactive”; that for `Cc1cnc(Nc2ccc(OCCN3CCCC3)cc2)nc1Nc1cccc(S(=O)(=O)NC(C)(C)C)c1`, “inactive”.
`COc1ccccc1O`: the Potency result was “inactive”.
For the molecule `c1ccc2c(CCNc3ccc(Nc4ccncc4)cc3)c[nH]c2c1`, the Potency was 17.2 µM (active).
The result for `C[C@@H]1CN(c2c(F)c(N)c3c(=O)c(C(=O)O)cn(C4CC4)c3c2F)C[C@H](C)N1` reads “inactive”; that for `NCCCC(N)(C(=O)O)C(F)F` (stereo not given), “inactive”.
